From PMC9911399, “Two distinct binding modes provide the RNA-binding protein RbFox with extraordinary sequence specificity”
Residue numbers refer to the chain shown, from its start. Whole data set: some 16,000 sequences, median “ka relative to ugcaugu” near 0.096, cut for the highest 2% near 0.35. For the sample, the highest values were picked, then their nearest neighbours and some sequences at random.

T1: RBFOX1 RRM RbFoxmut (Fox-RRM*) (Homo sapiens, UniProt Q9NWB1 109-208, R118D;E147R;N151S;E152T)
T1 sequence: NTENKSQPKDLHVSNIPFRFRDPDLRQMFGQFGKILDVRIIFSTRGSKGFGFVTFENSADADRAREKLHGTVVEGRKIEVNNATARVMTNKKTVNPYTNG

B1: UCCCUCG (DNA:RNA)
RNA: GGGAGACCGGAAUUCAGAUUGUCCUCCCUCGUUAAAUCCCGUCGUAGCCACCA
DNA 1: CAATCTGAATTCCGGTCTCCC
DNA 2: TGGTGGCTACGACGGGATT
B2: CAACAUU (DNA:RNA)
RNA: B1 RNA with U25C, C26A, C27A, U29A, C30U, G31U
DNA 1: CAATCTGAATTCCGGTCTCCC
DNA 2: TGGTGGCTACGACGGGATT
B3: UUGUUCU (DNA:RNA)
RNA: B1 RNA with C26U, C27G, C28U, G31U
DNA 1: CAATCTGAATTCCGGTCTCCC
DNA 2: TGGTGGCTACGACGGGATT
B4: AGUGUUG (DNA:RNA)
RNA: B1 RNA with U25A, C26G, C27U, C28G, C30U
DNA 1: CAATCTGAATTCCGGTCTCCC
DNA 2: TGGTGGCTACGACGGGATT
B5: AGUCACC (DNA:RNA)
RNA: B1 RNA with U25A, C26G, C27U, U29A, G31C
DNA 1: CAATCTGAATTCCGGTCTCCC
DNA 2: TGGTGGCTACGACGGGATT
B6: UGUACCC (DNA:RNA)
RNA: B1 RNA with C26G, C27U, C28A, U29C, G31C
DNA 1: CAATCTGAATTCCGGTCTCCC
DNA 2: TGGTGGCTACGACGGGATT
B7: GCAGACU (DNA:RNA)
RNA: B1 RNA with U25G, C27A, C28G, U29A, G31U
DNA 1: CAATCTGAATTCCGGTCTCCC
DNA 2: TGGTGGCTACGACGGGATT
B8: ACGUAUG (DNA:RNA)
RNA: B1 RNA with U25A, C27G, C28U, U29A, C30U
DNA 1: CAATCTGAATTCCGGTCTCCC
DNA 2: TGGTGGCTACGACGGGATT
B9: ACGUCCC (DNA:RNA)
RNA: B1 RNA with U25A, C27G, C28U, U29C, G31C
DNA 1: CAATCTGAATTCCGGTCTCCC
DNA 2: TGGTGGCTACGACGGGATT
B10: GGUCCGU (DNA:RNA)
RNA: B1 RNA with U25G, C26G, C27U, U29C, C30G, G31U
DNA 1: CAATCTGAATTCCGGTCTCCC
DNA 2: TGGTGGCTACGACGGGATT
B11: GUCGGUA (DNA:RNA)
RNA: B1 RNA with U25G, C26U, C28G, U29G, C30U, G31A
DNA 1: CAATCTGAATTCCGGTCTCCC
DNA 2: TGGTGGCTACGACGGGATT
B12: GGUAUGU (DNA:RNA)
RNA: B1 RNA with U25G, C26G, C27U, C28A, C30G, G31U
DNA 1: CAATCTGAATTCCGGTCTCCC
DNA 2: TGGTGGCTACGACGGGATT
B13: AGUAUGU (DNA:RNA)
RNA: B1 RNA with U25A, C26G, C27U, C28A, C30G, G31U
DNA 1: CAATCTGAATTCCGGTCTCCC
DNA 2: TGGTGGCTACGACGGGATT
B14: GGUAUUG (DNA:RNA)
RNA: B1 RNA with U25G, C26G, C27U, C28A, C30U
DNA 1: CAATCTGAATTCCGGTCTCCC
DNA 2: TGGTGGCTACGACGGGATT
B15: CGGUCGU (DNA:RNA)
RNA: GGGAGACCGGAAUUCAGAUUGUCCCGGUCGUUUAAAUCCCGUCGUAGCCACCA
DNA 1: CAATCTGAATTCCGGTCTCCC
DNA 2: TGGTGGCTACGACGGGATT
B16: GGUAUUA (DNA:RNA)
RNA: B15 RNA with C25G, G27U, U28A, C29U, G30U, U31A
DNA 1: CAATCTGAATTCCGGTCTCCC
DNA 2: TGGTGGCTACGACGGGATT
B17: CAGUAUG (DNA:RNA)
RNA: B15 RNA with G26A, C29A, G30U, U31G
DNA 1: CAATCTGAATTCCGGTCTCCC
DNA 2: TGGTGGCTACGACGGGATT
B18: ACGUAGC (DNA:RNA)
RNA: B15 RNA with C25A, G26C, C29A, U31C
DNA 1: CAATCTGAATTCCGGTCTCCC
DNA 2: TGGTGGCTACGACGGGATT
B19: CCCAGUA (DNA:RNA)
RNA: B1 RNA with U25C, C28A, U29G, C30U, G31A
DNA 1: CAATCTGAATTCCGGTCTCCC
DNA 2: TGGTGGCTACGACGGGATT
B20: CUUACUC (DNA:RNA)
RNA: B15 RNA with G26U, G27U, U28A, G30U, U31C
DNA 1: CAATCTGAATTCCGGTCTCCC
DNA 2: TGGTGGCTACGACGGGATT
B21: AACUUUU (DNA:RNA)
RNA: B15 RNA with C25A, G26A, G27C, C29U, G30U
DNA 1: CAATCTGAATTCCGGTCTCCC
DNA 2: TGGTGGCTACGACGGGATT
B22: AGUUUGA (DNA:RNA)
RNA: B15 RNA with C25A, G27U, C29U, U31A
DNA 1: CAATCTGAATTCCGGTCTCCC
DNA 2: TGGTGGCTACGACGGGATT
B23: UCUACAC (DNA:RNA)
RNA: B1 RNA with C27U, C28A, U29C, C30A, G31C
DNA 1: CAATCTGAATTCCGGTCTCCC
DNA 2: TGGTGGCTACGACGGGATT
B24: CAUCGCC (DNA:RNA)
RNA: B1 RNA with U25C, C26A, C27U, U29G, G31C
DNA 1: CAATCTGAATTCCGGTCTCCC
DNA 2: TGGTGGCTACGACGGGATT
B25: UACCUUG (DNA:RNA)
RNA: B1 RNA with C26A, C30U
DNA 1: CAATCTGAATTCCGGTCTCCC
DNA 2: TGGTGGCTACGACGGGATT
B26: UUUAACG (DNA:RNA)
RNA: B1 RNA with C26U, C27U, C28A, U29A
DNA 1: CAATCTGAATTCCGGTCTCCC
DNA 2: TGGTGGCTACGACGGGATT
B27: GGUCAAC (DNA:RNA)
RNA: B15 RNA with C25G, G27U, U28C, C29A, G30A, U31C
DNA 1: CAATCTGAATTCCGGTCTCCC
DNA 2: TGGTGGCTACGACGGGATT
B28: AUAUCUA (DNA:RNA)
RNA: B15 RNA with C25A, G26U, G27A, G30U, U31A
DNA 1: CAATCTGAATTCCGGTCTCCC
DNA 2: TGGTGGCTACGACGGGATT
B29: GGGUAGA (DNA:RNA)
RNA: B15 RNA with C25G, C29A, U31A
DNA 1: CAATCTGAATTCCGGTCTCCC
DNA 2: TGGTGGCTACGACGGGATT
B30: CCCUAUG (DNA:RNA)
RNA: B1 RNA with U25C, C28U, U29A, C30U
DNA 1: CAATCTGAATTCCGGTCTCCC
DNA 2: TGGTGGCTACGACGGGATT
B31: CCAUAUG (DNA:RNA)
RNA: B15 RNA with G26C, G27A, C29A, G30U, U31G
DNA 1: CAATCTGAATTCCGGTCTCCC
DNA 2: TGGTGGCTACGACGGGATT
B32: GGGGGUA (DNA:RNA)
RNA: B15 RNA with C25G, U28G, C29G, G30U, U31A
DNA 1: CAATCTGAATTCCGGTCTCCC
DNA 2: TGGTGGCTACGACGGGATT
B33: UAGUAUG (DNA:RNA)
RNA: B15 RNA with C25U, G26A, C29A, G30U, U31G
DNA 1: CAATCTGAATTCCGGTCTCCC
DNA 2: TGGTGGCTACGACGGGATT
B34: UAGUAAA (DNA:RNA)
RNA: B15 RNA with C25U, G26A, C29A, G30A, U31A
DNA 1: CAATCTGAATTCCGGTCTCCC
DNA 2: TGGTGGCTACGACGGGATT
B35: GGGUAUG (DNA:RNA)
RNA: B15 RNA with C25G, C29A, G30U, U31G
DNA 1: CAATCTGAATTCCGGTCTCCC
DNA 2: TGGTGGCTACGACGGGATT
B36: UAGUAUC (DNA:RNA)
RNA: B15 RNA with C25U, G26A, C29A, G30U, U31C
DNA 1: CAATCTGAATTCCGGTCTCCC
DNA 2: TGGTGGCTACGACGGGATT
B37: GUUUAUG (DNA:RNA)
RNA: B15 RNA with C25G, G26U, G27U, C29A, G30U, U31G
DNA 1: CAATCTGAATTCCGGTCTCCC
DNA 2: TGGTGGCTACGACGGGATT
B38: GUAUGUU (DNA:RNA)
RNA: B15 RNA with C25G, G26U, G27A, C29G, G30U
DNA 1: CAATCTGAATTCCGGTCTCCC
DNA 2: TGGTGGCTACGACGGGATT
B39: GUUAUGU (DNA:RNA)
RNA: B15 RNA with C25G, G26U, G27U, U28A, C29U
DNA 1: CAATCTGAATTCCGGTCTCCC
DNA 2: TGGTGGCTACGACGGGATT
B40: CCGUAUG (DNA:RNA)
RNA: B15 RNA with G26C, C29A, G30U, U31G
DNA 1: CAATCTGAATTCCGGTCTCCC
DNA 2: TGGTGGCTACGACGGGATT

Biological target: T1, RBFOX1 RRM RbFoxmut (Fox-RRM*)
Test: EMSA; HiTS-Eq, 1 nM pool, 10 min; buffer printed only for the single-RNA assays: 10 mM Tris pH 7.5, 150 mM NaCl, 3.4 mM EDTA, 0.001% NP-40, 30 C
Conditions: tags: His6 N-terminal (pET28a); label: 5' 32P
Method in brief: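 Purified wild-type or mutant RbFox RRM at increasing concentrations was equilibrated with 1 nM of 5′-radiolabelled RNA carrying 7 randomized nucleotides for 10 min in 50 µL. Unbound RNA was separated by 8% native PAGE and sequenced. Relative association constants came from read-count changes of each RNA species compared with the control reaction, normalised to the cognate motif.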

Row | Binder | binding signal
1 | B1 | 0.133 KA relative to UGCAUGU
2 | B2 | 0.0738 KA relative to UGCAUGU
3 | B3 | 0.113 KA relative to UGCAUGU
4 | B4 | 0.186 KA relative to UGCAUGU
5 | B5 | 0.0525 KA relative to UGCAUGU
6 | B6 | 0.0834 KA relative to UGCAUGU
7 | B7 | 0.0704 KA relative to UGCAUGU
8 | B8 | 0.385 KA relative to UGCAUGU
9 | B9 | 0.056 KA relative to UGCAUGU
10 | B10 | 0.136 KA relative to UGCAUGU
11 | B11 | 0.2 KA relative to UGCAUGU
12 | B12 | 0.662 KA relative to UGCAUGU
13 | B13 | 0.351 KA relative to UGCAUGU
14 | B14 | 0.466 KA relative to UGCAUGU
15 | B15 | 0.104 KA relative to UGCAUGU
16 | B16 | 0.107 KA relative to UGCAUGU
17 | B17 | 0.566 KA relative to UGCAUGU
18 | B18 | 0.122 KA relative to UGCAUGU
19 | B19 | 0.116 KA relative to UGCAUGU
20 | B20 | 0.0513 KA relative to UGCAUGU

Row | Binder | binding signal
21 | B21 | 0.0643 KA relative to UGCAUGU
22 | B22 | 0.169 KA relative to UGCAUGU
23 | B23 | 0.0553 KA relative to UGCAUGU
24 | B24 | 0.125 KA relative to UGCAUGU
25 | B25 | 0.1 KA relative to UGCAUGU
26 | B26 | 0.112 KA relative to UGCAUGU
27 | B27 | 0.052 KA relative to UGCAUGU
28 | B28 | 0.124 KA relative to UGCAUGU
29 | B29 | 0.134 KA relative to UGCAUGU
30 | B30 | 0.101 KA relative to UGCAUGU
31 | B31 | 0.123 KA relative to UGCAUGU
32 | B32 | 0.137 KA relative to UGCAUGU
33 | B33 | 0.674 KA relative to UGCAUGU
34 | B34 | 0.117 KA relative to UGCAUGU
35 | B35 | 0.93 KA relative to UGCAUGU
36 | B36 | 0.183 KA relative to UGCAUGU
37 | B37 | 0.172 KA relative to UGCAUGU
38 | B38 | 0.497 KA relative to UGCAUGU
39 | B39 | 0.268 KA relative to UGCAUGU
40 | B40 | 0.534 KA relative to UGCAUGU
